# Screening data deposited in PubChem by several laboratories.
# hcDAF-12 act: H. contortus DAF-12 nuclear receptor activators, primary screen, cell-based, luminescence, HEK293, lit1-tk-luc reporter. HEK293 hcDAF-12 lit1-tk-luc reporter; 0% DMSO, 100% Δ7-dafachronic acid. activation, % at 6.8 µM. 370,000 tested, 1.4% active. AID 652067, 2013;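 active means activation above the mean of all tested compounds plus 3 SD, cut at about 5.5% in these data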;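 further: 100% = response to 3 µM Δ7-dafachronic acid high control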
# hgDAF12 agonist: H. glycines DAF-12 receptor agonists, primary screen, cell-based, luminescence, HEK293, GAL4 fusion, UAS-luciferase; activation, % at 6.8 µM; HEK293 GAL4-hgDAF12 UAS-luciferase reporter, agonist luminescence; normalized to butyrate control; 370,000 tested, 1.8% active; AID 687014, 2013; Nuclear hormone receptor DAF-12 (Heterodera glycines), GAL4 fusion;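 active means activation above a cutoff set at the mean of all screened compounds plus 3 SD, cut at about 10% in these data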;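 further: 0% = DMSO wells and 100% = sodium butyrate wells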
# NR1D1 modulator: modulators of Rev-erb alpha DNA binding, primary screen, biochemical, FITC-DNA, fluorescence polarization, uHTS; Rev-erbα–FITC-DNA binding, 90 min; activity, % at 10 µM; Nuclear receptor subfamily 1 group D member 1 (Homo sapiens), P20393; 370,000 tested, 0.79% active;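 active means activity above about 14%, limit read from the data; passing the limit was not always enough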;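 further: 0% = DMSO wells with 35 nM protein and 100% = DMSO wells with 750 nM protein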
# DAX1 inh-1: DAX1 (NR0B1) inhibitors, primary screen, cell-based, HEK293, Gal4-DAX1, luciferase luminescence. HEK293 Gal4-DAX1 luciferase reporter. 340,000 tested, 0.99% active. Nuclear receptor subfamily 0 group B member 1 (Homo sapiens), P51843. inhibition, % at 6.75 µM;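 active means inhibition above the mean over all tested compounds plus 3 SD, cut at about 4.2% in these data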;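 further: 0% = DAX1-transfected cells with DMSO and 100% = empty-vector control cells with DMSO; inhibition shows as a rise in luminescence from relieved DAX1 repression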
# Target sequence (P51843 207-470 limits assumed): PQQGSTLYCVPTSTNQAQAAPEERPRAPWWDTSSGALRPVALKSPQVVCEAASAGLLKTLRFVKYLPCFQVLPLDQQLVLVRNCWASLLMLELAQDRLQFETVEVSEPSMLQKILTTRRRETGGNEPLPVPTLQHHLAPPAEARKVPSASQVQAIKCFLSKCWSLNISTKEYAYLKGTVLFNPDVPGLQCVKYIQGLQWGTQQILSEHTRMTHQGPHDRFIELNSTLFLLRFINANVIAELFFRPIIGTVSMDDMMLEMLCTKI
# ssDAF-12 act: S. stercoralis DAF-12 nuclear receptor activators, primary screen, cell-based, luminescence, HEK293, GRIP1 co-expression, lit1-tk-luc; HEK293 ssDAF-12/GRIP1 lit1-tk-luc reporter; % of 3 µM dafachronic acid response; 370,000 tested, 1% active; activation, % at 6.8 µM; Nuclear hormone receptor DAF-12 (Strongyloides stercoralis);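 active means activation above the mean over all tested compounds plus 3 SD, cut at about 0.9% in these data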;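 further: 0% = DMSO-only wells and 100% = 3 µM delta7-dafachronic acid wells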
# DAX1 inh-2: DAX1 (NR0B1) inhibitors on StAR promoter, primary screen, cell-based, luminescence, SF-1 (NR5A1), full-length DAX-1; 370,000 tested, 1.1% active; inhibition, % at 6.8 µM; HEK293T StAR-luciferase reporter, SF-1/DAX-1 repression relief;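 active means inhibition above the mean over all tested compounds plus 3 SD, cut at about 3.6% in these data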;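 further: 0% = DAX-1 cells with DMSO and 100% = cells lacking DAX-1 with DMSO; higher inhibition means more luminescence from relief of DAX-1 repression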
# LXR ag: LXR agonists, Gal4 luciferase reporter, confirmation, counter-screen for hcDAF-12 agonist project, cell-based, luminescence, HEK293, H. contortus campaign; AID 743027, 2013; activation, % at 6.8 µM; 3,400 tested, under 10 active; HEK293 Gal4-LXR tk-luc reporter, 24 h; normalized: DMSO 0%, positive control 100%; shares compounds with hcDAF-12 act;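 active means mean percent activation of the reporter above a cutoff set as the average over tested compounds plus their standard deviation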
# Target sequence (P55055 whole entry, looked up, the tested form may be a part): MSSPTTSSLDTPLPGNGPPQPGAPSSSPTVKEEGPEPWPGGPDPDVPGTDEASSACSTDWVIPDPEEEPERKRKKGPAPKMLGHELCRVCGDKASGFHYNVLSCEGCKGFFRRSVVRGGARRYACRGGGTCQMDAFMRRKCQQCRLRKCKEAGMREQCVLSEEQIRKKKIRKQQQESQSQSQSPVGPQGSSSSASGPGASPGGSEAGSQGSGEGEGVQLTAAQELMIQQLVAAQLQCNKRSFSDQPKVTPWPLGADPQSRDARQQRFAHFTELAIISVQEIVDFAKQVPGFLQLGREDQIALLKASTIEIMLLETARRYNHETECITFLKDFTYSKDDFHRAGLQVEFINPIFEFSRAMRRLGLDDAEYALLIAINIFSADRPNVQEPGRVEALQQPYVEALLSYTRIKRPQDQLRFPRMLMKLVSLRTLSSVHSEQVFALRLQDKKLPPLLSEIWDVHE
# hcDAF12 conf: H. contortus DAF-12 receptor agonists, confirmation, cell-based, luminescence, HEK293, lit1-tk-luc, triplicate | shares compounds with hcDAF-12 act | HEK293 hcDAF-12 lit1-tk-luc reporter; % of Δ7-dafachronic acid response | activation, % at 6.8 µM | 3,400 tested, 61% active;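 active means mean activation across triplicate tests above the threshold derived from the earlier primary screen, cut at about 5.5% in these data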;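 further: 0% = DMSO only wells and 100% = 3 µM Δ7-dafachronic acid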
# * hit, by the source's call; . = no result given. A selection: hits, their analogues and other compounds. The true share with any hit is near 4.8%.
SMILES,hcDAF-12 act,hgDAF12 agonist,NR1D1 modulator,DAX1 inh-1,ssDAF-12 act,DAX1 inh-2,LXR ag,hcDAF12 conf
Cc1cccn2cc(-c3c[nH]c4ccccc34)nc12,6.9*,12.5*,2.1,4.8*,0.9*,3.2,0.6,10.0*
Cc1nc(NC(=O)c2cccnc2Cl)sc1C,8.5*,9.1,4.8,3.1,0.7,1.4,0.7,5.1
CC(C)c1ccc(NC(=O)c2cccnc2)cc1,4.9,8.1,-2.2,1.4,-0.4,2.8,.,.
COc1ccc(Cl)cc1NC(=O)COC(=O)c1ccc(Cl)nc1,6.7*,5.4,9.1,-0.3,0.6,-0.4,-0.2,2.0
O=C(NC(=S)Nc1ccc(Br)cn1)c1cccs1,12.9*,14.4*,-2.8,6.1*,2.0*,2.7,1.5,12.0*
C=CCn1c(Cc2cccs2)nnc1SCC(=O)Nc1cccc2ccccc12,-3.1,-0.6,-4.4,.,-0.5,-1.1,.,.
Cc1nn(C)c(C(=O)NC(=S)Nc2ccccc2O)c1Cl,6.7*,1.0,8.9,0.8,1.4*,0.5,-0.1,6.4*
Oc1cccc(-c2nnc(-c3cccc(O)c3)nn2)c1,11.9*,1.8,1.9,-5.4,2.3*,4.1*,1.5,16.8*
COC(=O)[C@]1(C#N)CC(=O)N(C(C)C)[C@@H]1c1ccccc1,0.1,7.1,0.3,.,-1.5,0.9,.,.
O=C(NCc1ccccc1Cl)c1ccc(CSc2nc3ccncc3[nH]2)cc1,-2.8,-1.8,0.0,-1.1,-1.4,-1.0,.,.
COc1ccc(-c2nnc(SCC(=O)NN=C(C)c3cccc4ccccc34)n2-c2ccccc2)cc1,-2.6,3.0,11.1,.,-1.3,-2.0,.,.
CCOC(=O)c1cnc(Nc2nc3ccccc3o2)nc1C,6.8*,10.9*,3.8,-0.5,0.1,4.2*,0.5,0.8
Cc1ccc(NC(=O)COc2ccc(C3SCCS3)cc2)cc1,-1.6,-1.9,4.6,0.7,-0.7,-0.6,.,.
Cc1cc(C(=O)OCC(=O)NC2CCC(C)CC2)c(C)o1 (stereo not given),-0.6,-2.2,-4.5,0.6,-1.2,0.6,.,.
Cc1ccc(-c2nc(NCc3ccco3)c3ccccc3n2)cc1,6.6*,8.3,3.2,1.3,0.9*,-0.7,0.2,5.7*
CCCCc1ccc(NC(=O)CC(C)(C)C)cc1,7.0*,12.7*,-2.4,-1.3,-0.4,1.6,0.1,4.0
Brc1ccc(C2Nc3cccc4cccc(c34)N2)s1,6.6*,5.4,-3.8,-0.1,0.5,0.2,-0.2,3.7
O=C(NC(=S)Nc1nc2c(s1)CCCC2)c1ccccc1,11.7*,11.1*,-4.0,1.5,1.0*,2.0,1.7,16.2*
CSc1nc2n(n1)C(c1cccc(F)c1)C(C(=O)Nc1ccc(C)cc1C)=C(C)N2 (stereo not given),-1.5,0.1,-2.4,-1.1,-0.4,-0.9,.,.
Nn1c(-c2cccs2)nc2sc3c(c2c1=O)CCCC3,21.2*,12.4*,12.3,4.0,2.0*,1.2,1.4,11.4*
Cc1oc(-c2ccccc2)nc1C(=O)Nc1nccs1,8.7*,6.0,1.7,1.7,0.7,1.8,0.7,8.5*
Cc1ccc(-c2nc(NCCN(C)C)c3ccccc3n2)cc1,13.9*,5.1,4.6,2.7,0.3,1.6,0.2,8.7*
O=C(Nc1ccc2c(c1)OCO2)c1ccc(Br)o1,9.0*,13.2*,3.6,0.9,0.3,2.9,0.2,4.5
Cc1c(Br)c(C(=O)NNC(=O)c2ccc(C(C)(C)C)cc2)nn1C,-0.4,3.8,7.7,-1.3,-1.3,0.6,.,.
CCOC(=O)N1C(=O)C[C@](Sc2ccc(OC)cc2)(C(=O)N2CCN(C(C)=O)CC2)[C@H]1c1ccc(OC)cc1,-0.8,-0.3,-0.8,.,-0.5,-2.3,.,.
SMILES,hcDAF-12 act,hgDAF12 agonist,NR1D1 modulator,DAX1 inh-1,ssDAF-12 act,DAX1 inh-2,LXR ag,hcDAF12 conf
Cc1ccc2nc(Br)c3c(c2c1)OC(CBr)C3 (stereo not given),7.4*,0.8,-3.0,-0.6,-2.0,0.0,-0.2,0.0
Cc1cc(N2CCNC[C@H]2C)ccc1N1C[C@@H](C)O[C@@H](C)C1,0.1,2.1,-1.7,.,-1.3,-0.8,.,.
Cc1ccc(-c2nc(NCc3cccnc3)c3ccccc3n2)cc1,6.8*,0.1,-10.3,0.2,-0.2,0.5,-0.3,4.4
CN(C)/C=N/c1nc2ccc3c(c2s1)CCCC3,6.7*,10.6*,-5.7,3.5,-0.5,3.0,1.1,6.4*
CCC1CCCCN1CCCNC(=O)c1ccc(N2CCCC2=O)cc1 (stereo not given),0.7,-0.3,1.7,0.7,-1.0,-1.0,.,.
Cc1cccnc1NC(=O)c1cccc(S(=O)(=O)N2CCCC2)c1,7.0*,-1.8,0.2,0.7,0.2,0.3,-0.1,4.8
C(=N\Nc1ccccc1)/c1nc2ccccc2s1,18.5*,23.8*,2.2,4.8*,3.8*,3.0,2.7,23.5*
O=C1[C@@H]2Cc3c([nH]c4ccccc34)C(c3ccccc3)N2C(=O)CN1C1CC1 (stereo not given in full),4.2,-0.1,-1.0,1.5,-0.2,-0.7,.,.
CC(=O)c1c(C)[nH]c(C(=O)NCCc2ccccc2)c1C,2.5,8.7,-1.9,3.1,0.1,2.7,.,.
NC[C@H]1O[C@H](O[C@H]2[C@H](O)[C@@H](O[C@H]3O[C@H](CO)[C@@H](O)[C@H](N)[C@H]3O)[C@H](N)C[C@@H]2N)[C@H](N)[C@@H](O)[C@@H]1O,.,.,-6.0,.,.,.,.,.
CC(=NCc1ccco1)c1c(C)[nH]n(-c2nc3ccccc3s2)c1=O,-3.0,-8.3,9.9,-1.6,-2.1,-1.8,.,.
O=C(NCc1cccc(Cl)c1)O[C@H]1CC[C@@]23CCCN2C(=O)CCC[C@H]3C1,0.0,-1.7,-3.3,.,-1.9,.,.,.
